NR2F2 inh = NR2F2 transcriptional activity inhibitors, primary screen, cell-based, luciferase reporter, HEK293T, luminescence; COUP transcription factor 2 (Homo sapiens), P24468; HEK293T NGFI-A luciferase reporter; inhibition, % at 8.6 µM; 0.7% of 370,000 active;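 active = inhibition above a per-plate cutoff, mean inhibition of test wells between control levels plus 3 SD, cut at about 38% in these data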;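 also: cells cotransfected with COUP-TFII expression vector driving the NGFI-A reporter; 0% = median of COUP-TF2 test wells and 100% = reporter-only cells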
Target sequence (P24468 whole entry, looked up): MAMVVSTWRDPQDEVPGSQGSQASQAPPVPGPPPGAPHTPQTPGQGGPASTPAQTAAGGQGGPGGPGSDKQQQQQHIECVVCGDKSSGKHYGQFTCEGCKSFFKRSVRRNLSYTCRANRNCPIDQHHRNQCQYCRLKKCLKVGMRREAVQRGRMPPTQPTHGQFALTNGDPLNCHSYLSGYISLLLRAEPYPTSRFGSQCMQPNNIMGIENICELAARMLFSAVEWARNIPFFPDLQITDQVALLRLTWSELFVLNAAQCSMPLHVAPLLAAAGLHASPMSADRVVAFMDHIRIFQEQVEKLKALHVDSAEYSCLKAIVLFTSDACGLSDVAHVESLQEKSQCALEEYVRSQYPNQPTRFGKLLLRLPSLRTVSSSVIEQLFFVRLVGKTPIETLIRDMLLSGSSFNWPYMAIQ
697 NFkB inh = inhibitors of PMA/ionomycin-induced NF-kB reporter, 697 cells, primary screen, B-cell NF-kB inhibitor project, cell-based, luminescence, uHTS | inhibition, % at 4 µM | 0.33% of 330,000 active | AID 435022, 2010 | 697 B-cell NF-kB luciferase reporter, 16 h; in the data active = inhibition above about 35%
Gli-Sufu block = Gli-Sufu pathway antagonists, primary screen, luciferase luminescence, Sufu-KO-LIGHT cells, uHTS; Sufu-KO-LIGHT fibroblasts, Gli luciferase reporter luminescence; inhibition, % at 5 µM; 0.74% of 340,000 active;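 active = inhibition above about 55%, limit read from the data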;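 also: 0% = DMSO-treated cells and 100% = wells with medium but no cells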
TAG inh = inhibitors of triacylglycerol accumulation, primary screen, cell-based, uHTS, fluorescence, H9c2; H9c2 cells, Nile Red lipid (TAG) fluorescence; cells loaded with 200 µM oleic acid; 0.66% of 230,000 active; AID 651582, 2012; inhibition, % at 12.5 µM;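 active = pattern-corrected inhibition of lipid staining of at least 50% with the nuclear-stain viability signal not falling by more than 50%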;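 also: 0% = DMSO wells and 100% = triacsin C control wells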
Cardio protect = cardioprotection against H2O2-induced cell death, primary screen, uHTS, H9c2 cells, ATPLite luminescence | protection from H2O2 cell death, % at 20 µM | 0.63% of 360,000 active | H9c2 cardiomyocytes, H2O2 injury protection, 2 h | AID 588492, 2011;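 active = compounds giving at least 50% protection of heart cells from peroxide-induced death in the single-dose screen, raw or plate-pattern-corrected value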;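 also: 0% = DMSO wells with peroxide and 100% = DMSO wells without peroxide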
Jurkat NFkB inh = inhibitors of induced NF-kB luciferase reporter, primary screen, TCR NF-kB activation inhibitor project, cell-based, luminescence, uHTS. Jurkat, PMA/ionomycin-induced NF-kB luciferase reporter. inhibition, % at 4 µM. 0.53% of 330,000 active. AID 435003, 2010; in the data active = inhibition above about 50%
* hit, by the source's call; nt = no result given. In the library only some 2.6% were active in any assay of this set; here they are far more common.

SMILES	NR2F2 inh	697 NFkB inh	Gli-Sufu block	TAG inh	Cardio protect	Jurkat NFkB inh
COc1ccccc1-c1cc(NC=O)c2ncc(-c3cccc(C(C)=O)c3)n2c1	7	nt	nt	15	60*	nt
Cc1cc(Br)c2nc(-c3ccc(F)cc3)c(Cc3cccc(Cl)c3)n2c1	-10	nt	nt	nt	nt	nt
O=C(CSc1nc(-c2ccc(F)cc2)nc2c1Cc1ccccc1O2)Nc1cccc(C(=O)O)c1	-9	nt	5	19	5	nt
O=C(Nc1ccc(NC(=O)c2ccco2)nc1)c1ccco1	-45	-62	-47	-5	-22	-95
O=C(N/N=C(\c1ccccc1)c1ccccn1)c1ccccc1Cl	10	-16	53	-18	49	45
CC(Oc1ccccc1)C(=O)Nc1nc(-c2ccccn2)cs1 (stereo not drawn)	12	-38	4	-46	52*	4
COc1ccccc1Nc1c2ccccc2nc2ccccc12	22	-87	38	nt	-15	22
Cc1ccc(NC(=O)OC2CC3CC2[C@H]2CCCCN2[C@H]3Cc2ccccc2)cc1 (stereo partly drawn)	-18	nt	nt	nt	nt	nt
Fc1ccc2nc(Nc3nc4cc5c(cc4s3)OCO5)sc2c1	-10	-158	-63	nt	-8	-100
Cc1ccc(C(=O)OCC(=O)Nc2sccc2C(N)=O)cc1NC(=O)c1ccco1	17	-11	5	-8	94*	0
Cc1cc2[nH]c(=O)c3ccccc3n2n1	-7	13	0	14	77*	10
COC(=O)c1cc(C(c2ccccc2O)C2CCCO2)n2cccc(C(C)(C)C)c12 (stereo not drawn)	-6	nt	nt	nt	nt	nt
O=C(CSc1nc2nn(-c3ccccc3)c(=O)c-2c2n1CCCCC2)c1ccc(O)c(O)c1	nt	8	3	18	100*	-10
NC(=O)c1oc2ccccc2c1NC(=O)c1ccco1	10	7	2	-1	72*	3
C[C@@H]1CCN(C2CC2)S(=O)(=O)c2c(cccc2N2CC[C@H](O)C2)O1	-10	nt	nt	nt	nt	nt
COc1cc(Cl)c(C)cc1NC(=O)c1ccccc1NC(=O)CN1CCN(c2ccccn2)CC1	-3	nt	7	26	23	nt
O=c1c(O)c(-c2ccccc2)oc2cc(O)ccc12	-8	nt	nt	-10	79*	nt
O=C(NC1CCCC1)C(c1c[nH]c2ccccc12)N(C(=O)Cn1nnc(-c2ccc(Cl)cc2)n1)c1ccccc1 (stereo not drawn)	-3	9	-1	77*	43	-1
Cn1cc(CCOCc2ccccn2)c2ccccc21	2	nt	nt	nt	nt	nt
COc1ccc(-c2cc(C(=O)Oc3ccc([N+](=O)[O-])cc3)c3ccccc3n2)cc1	-44	-25	-18	6	-14	-8
O=S1(=O)c2ccc(N3CCSCC3)cc2Oc2ccccc2CN1Cc1cn(Cc2ccc(F)cc2)nn1	5	nt	nt	nt	nt	nt
C[C@H](CO)N1C[C@H](C)[C@@H](CN(C)S(=O)(=O)c2cccs2)Oc2ccc(NC(=O)Nc3ccccc3)cc2C1=O	-3	21	1	4	68*	-2
COc1ccc(C(=O)O/N=C(/c2ccccc2)c2ccncc2)cc1	-6	16	-22	3	29	-19
O=c1c2cc3cccnc3nc2ncn1Cc1cccs1	1	nt	nt	nt	nt	nt
O=C(CCc1nc2ccccc2c(=O)[nH]1)Nc1ccc(F)cc1	4	9	-3	nt	62*	3
SMILES	NR2F2 inh	697 NFkB inh	Gli-Sufu block	TAG inh	Cardio protect	Jurkat NFkB inh
N#Cc1ccccc1OCC(=O)Nc1nc(-c2ccccn2)cs1	-1	nt	nt	13	63*	nt
CCCCN1CC[C@H](C)Oc2cc(Br)ccc2S1(=O)=O	-8	nt	nt	nt	nt	nt
O=C(N/N=C/c1cn(-c2ccccc2)nc1-c1cccs1)c1ccncc1	-23	-8	-6	8	54*	-16
CC(OC(=O)Cc1n[nH]c(=O)c2ccccc12)C(=O)Nc1cc(Cl)cc(Cl)c1 (stereo not drawn)	13	16	4	21	56*	7
Cc1cccc(OCCn2c(NC(=O)c3ccco3)nc3ccccc32)c1	26	-47	4	-51	62*	5
CN(Cc1ccc(Cl)s1)C(=O)CCl	-1	23	-13	65*	-5	16
Fc1ccc(-n2cc(-c3ccccc3)c3c(N4CCOCC4)ncnc32)cc1	3	-34	nt	1	58*	34
CCOC(=O)c1cnc(SCc2ccc(C(C)(C)C)cc2)nc1N	-18	-33	6	20	-10	-3
COCCN1CCCc2nc(-c3ccc(Br)cc3)ccc21	-18	nt	nt	nt	nt	nt
Oc1c(Br)cc(Br)cc1C=NCc1ccc(F)cc1	-5	-19	-3	-2	60*	-25
COc1cc(=O)oc(C=O)c1C	-9	nt	nt	nt	nt	nt
Cc1ccc(-n2ncc(Br)c(Br)c2=O)cc1	nt	nt	-8	66*	-25	nt
COc1cccc(N/C=C/C(=O)c2ccc(Cl)cc2)c1	-60	nt	-114	nt	-8	nt
CC(=NNC(=S)Nc1cccc(C)c1)c1ccccn1	34	nt	82*	-33	28	nt
COc1cc(-c2coc3c(C(=O)NCc4ccc(N(C)C)cc4)cccc23)ccc1O	-6	nt	nt	-34	-13	nt
CCOC(=O)CNC(=O)CSc1nc2nc(C)c(Br)cc2[nH]1	-13	14	-2	-14	50*	0
COC(=O)c1ccc(COC(=O)Cc2n[nH]c(=O)c3ccccc23)cc1	-6	-6	22	-8	39	3
Cc1ccc[n+](CC(=O)c2ccc(-c3ccccc3)cc2)c1	18	-11	4	nt	-3	-4
COc1ccc(CCNC(=O)C2CCCN(Cc3nc(-c4ccccc4C)oc3C)C2)cc1OC (stereo not drawn)	8	5	5	nt	1	-4
COc1cc(C(=O)N/N=C/c2ccc(OC(=O)c3cccc(C)c3)c(OC)c2)ccc1O	-13	-14	-15	3	58*	-24
O=C(N[C@H]1C[C@@H]2O[C@H](CO)CC[C@@H]2O[C@@H]1CCc1ccc(-c2cccnc2)cc1)c1cccc(F)c1	-7	nt	nt	nt	nt	nt
COC(=O)c1cc2c(-c3ccccc3)cc3ccccn3c-2c1C(=O)OC	-1	18	0	nt	61*	-5
COc1cccc(/C=N/NC(=O)c2cnccn2)c1O	5	-2	-6	54*	17	2
COC(=O)Cc1n[nH]c(=O)c2ccccc12	2	-6	1	nt	59*	-5
COc1ccc(NC(=O)C(OC(=O)c2ccc([N+](=O)[O-])o2)c2ccccc2)cc1Cl (stereo not drawn)	-6	-15	-3	nt	52*	-2

From PubChem BioAssay
